About 83,000 compounds went through this panel and 20% of them were active in at least one assay; those are over-represented in the sample as a whole.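 Results are percent growth after 48 hours of single-concentration exposure. 100 means growth as in untreated cells, lower positive values show inhibition; negative values down to -100 show cell death.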 Values without a mark were called inactive. The source made the active and inactive calls. How the source made its calls: active means growth percent below 10; inactive means the rest.

What all share (assay): NCI-60 one-dose screen, 48 h (100 = growth as untreated, 0 = no growth, -100 = all killed)
For one test, the system named is T-47D breast. To be noted: 10 µM unless noted.
A further test has as its system BT-549 breast. To be noted: 10 µM unless noted.
The next test concerns MDA-MB-435 melanoma. To be noted: 10 µM unless noted.
A further test deals with SW-620 colon. To be noted: 10 µM unless noted.
For another test, the system named is MCF7 breast. To be noted: 10 µM unless noted.
A further test has as its system HCT-116 colon. To be noted: 10 µM unless noted.
The next test relates to HCC-2998 colon. To be noted: 10 µM.
The subject of the next test is KM12 colon. To be noted: 10 µM unless noted.

`C#Cc1cccc(Nc2ncnc3cc(OCCOC)c(OCCOC)cc23)c1`: the growth was 30.9% with T-47D breast; 68.6% in the test with BT-549 breast; 74.7% in the test on MDA-MB-435 melanoma; 74.6% in the test with SW-620 colon; 88.3% with MCF7 breast; 54.1% in the test with HCT-116 colon. In addition, the growth in the test on HCC-2998 colon is 94.8%; in the test with KM12 colon it was 77.8%.

As for `C=CCCCOC1[C@H](OCc2ccccc2)C(OCc2ccccc2)C(OC)O[C@@H]1CNC(=O)c1cccc(I)c1` (stereo not given in full), the growth in the test with T-47D breast is 33.4%; in the test on BT-549 breast, 57.5%; in the test on MDA-MB-435 melanoma, 44.7%; in the test on SW-620 colon, 32.6%; with MCF7 breast it was 20.4%; in the test on HCT-116 colon, 19.8%. In addition, the growth in the test on HCC-2998 colon was 86.7%; in the test on KM12 colon, 38.5%.

Take `CCCCCCCC(=O)SCC/C=C/[C@@H]1CC(=O)NCc2cccc(n2)C2=N[C@@](C)(CS2)C(=O)N[C@@H](C(C)C)C(=O)O1`: the growth is -14.1% (active) in the test on T-47D breast; 32% in the test on BT-549 breast; -9.48% (active) in the test on MDA-MB-435 melanoma; 3.63% (active) in the test with SW-620 colon; 15.5% in the test on MCF7 breast; -27.7% (active) in the test on HCT-116 colon. Further, the results for the growth with HCC-2998 colon and with KM12 colon were -73.4% (active) and 3.74% (active), respectively.

In the case of `CCN(CC)CCN1C(=O)c2cccc3c(-c4ccc5c(c4)ncn5C4CCCCC4)ccc(c23)C1=O`, the growth in the test with T-47D breast is -9.17% (active); in the test on BT-549 breast, 4.57% (active); in the test with MDA-MB-435 melanoma, 17%; in the test on SW-620 colon, 11.2%; with MCF7 breast, -7% (active); with HCT-116 colon, -66.1% (active). The figures for the growth in the test on HCC-2998 colon and with KM12 colon were 36.7% and 24.3%, respectively.

`CN(C)CCn1c(=O)c2c3cc4c(cc3n(CCN(C)C)c2c2ccc(Cl)cc21)OCO4`: the growth in the test on T-47D breast was 57.2%; in the test with BT-549 breast, 63.6%; in the test with MDA-MB-435 melanoma, 70.7%; in the test on SW-620 colon, -14.7% (active); with MCF7 breast it was 21.3%; in the test on HCT-116 colon, -79.4% (active). Besides, the growth is 81.7% in the test on HCC-2998 colon and 45.1% in the test on KM12 colon.

With `COc1cc(-c2cc(-c3ccc(Nc4ccnc5cc(Cl)ccc45)cc3)nc(N3CCOCC3)n2)cc(OC)c1OC`, the growth in the test with T-47D breast is 12.8%; in the test with BT-549 breast, 24.4%; in the test on MDA-MB-435 melanoma it was -35% (active); in the test on SW-620 colon, 1.68% (active); in the test with MCF7 breast, 4.34% (active); with HCT-116 colon, -63.3% (active). Further, the growth with HCC-2998 colon is 18.7%; in the test on KM12 colon, 25.2%.

Regarding `Cc1cc(O)c2c(c1)C1OC(=O)CCCCCN1C1=C2C(=O)c2cccc(OC3CC(O)C(O)C(C)O3)c2C1=O` (stereo not given), the growth is 85.6% in the test on T-47D breast; 83.6% in the test with BT-549 breast; 13.1% with MDA-MB-435 melanoma; 99.9% in the test with SW-620 colon; 17.7% in the test on MCF7 breast; 24.5% in the test with HCT-116 colon. In addition, the growth in the test with HCC-2998 colon is 73%; in the test on KM12 colon, 83.4%.

As to `Cc1ccccc1N1C(c2ccccc2)=NNC12C=CC(=O)C=C2Cl` (stereo not given), the growth in the test on T-47D breast was 117%; with BT-549 breast, 106%; in the test on MDA-MB-435 melanoma, 112%; in the test on SW-620 colon, 119%; in the test with MCF7 breast, 98%; in the test on HCT-116 colon it was 103%. In addition, the growth was 102% in the test on HCC-2998 colon and 110% in the test on KM12 colon.

For the molecule `CC(C)[C@@H]1CC[C@]2(CO2)[C@@H]2C(=O)OCC(C(=O)O)=C[C@H]21`, the growth in the test on T-47D breast was 12.3%; in the test on BT-549 breast, -5.36% (active); in the test with MDA-MB-435 melanoma, -6.19% (active); in the test on SW-620 colon, 5.52% (active); in the test with MCF7 breast, 45.3%; with HCT-116 colon, 3.63% (active). The figures for the growth in the test with HCC-2998 colon and in the test with KM12 colon were 4.07% (active) and 2.53% (active), respectively.

For `CO[C@@H](C(=O)N1Cc2[nH]nc(NC(=O)c3ccc(N4CCN(C)CC4)cc3)c2C1)c1ccccc1`, the growth in the test with T-47D breast was -16.3% (active); in the test with BT-549 breast, -10.8% (active); with MDA-MB-435 melanoma it was 19.5%; in the test with SW-620 colon, 21.5%; in the test with MCF7 breast, 17.7%; in the test with HCT-116 colon, -35.7% (active). The growth in the test on HCC-2998 colon was 26.4%; in the test with KM12 colon, -28.7% (active).

On to `COc1c(OCCCN2CCOCC2)ccc2c3n(c(=NC(=O)c4cnc(N)nc4)nc12)CCN3`, for which the growth is -24% (active) in the test on T-47D breast; -5.84% (active) with BT-549 breast; 4.22% (active) in the test on MDA-MB-435 melanoma; 20.5% in the test on SW-620 colon; 11.9% in the test with MCF7 breast; 13.8% with HCT-116 colon. Further, the growth with HCC-2998 colon was -15.7% (active); in the test on KM12 colon it was -2.1% (active).

Regarding `CN(c1ncccc1CNc1nc(Nc2ccc3c(c2)CC(=O)N3)ncc1C(F)(F)F)S(C)(=O)=O`, the growth in the test on T-47D breast is -2.8% (active); with BT-549 breast, -10.5% (active); in the test on MDA-MB-435 melanoma it was -9.58% (active); in the test on SW-620 colon it was 0.466% (active); in the test on MCF7 breast it was 2.39% (active); with HCT-116 colon, 1.07% (active). Also, the growth in the test on HCC-2998 colon was -13.5% (active); in the test with KM12 colon, 1.83% (active).

With `C[C@@H](C[C@H](CCO)c1cc(C(F)(F)F)cc(C(F)(F)F)c1)c1ccc2ccccc2c1`, the growth with T-47D breast was 55.2%; in the test with BT-549 breast, 102%; in the test with MDA-MB-435 melanoma it was 38.8%; in the test on SW-620 colon, 88.7%; in the test with MCF7 breast it was 78.9%; with HCT-116 colon, 67.6%. Also, the growth in the test with HCC-2998 colon was 86.1%; with KM12 colon, 71.3%.

Regarding `COC(=O)[C@H](Cc1ccc(O)cc1)NC(=O)[C@@H](OC)[C@@H]1Cc2cc3cc(OC4CC(OC5CC(O)C(O)C(C)O5)C(O)C(C)O4)c(C)c(O)c3c(O)c2C(=O)[C@H]1OC1CC(OC2CC(OC3CC(C)(O)C(O)C(C)O3)C(O)C(C)O2)C(O)C(C)O1` (stereo not given in full), the growth is 4.63% (active) in the test on T-47D breast; -36.9% (active) with BT-549 breast; -26.8% (active) in the test on MDA-MB-435 melanoma; 11.3% in the test on SW-620 colon; 8.15% (active) in the test on MCF7 breast; 4.11% (active) in the test on HCT-116 colon. The growth is -67% (active) with HCC-2998 colon and 5.68% (active) with KM12 colon.

As to `COc1ccc2c(CCCC(c3ccccc3)c3ccccc3)c3[n+](cc2c1OC)CCc1cc2c(cc1-3)OCO2`, the growth in the test on T-47D breast is -15.6% (active); in the test with BT-549 breast it was -65.6% (active); with MDA-MB-435 melanoma it was -90.7% (active); in the test on SW-620 colon, 0.287% (active); with MCF7 breast it was -3.37% (active); with HCT-116 colon, -33.9% (active). Further, the growth in the test with HCC-2998 colon was -81.9% (active); in the test on KM12 colon it was -65% (active).

(Values after PubChem BioAssay (NCI).)
